Test results taken from PubChem BioAssay (EPA / NIEHS).
Activity calls are given as the source filed them. Rule for the calls: active = hit-call score of the fitted dose curve at least 0.9, where 1 is the maximum; inactive = score below 0.9.

Read-out: Glutamate-cysteine ligase catalytic (GCLC), GCLC (gene 2729)
Assay: LTEA_HepaRG_GCLC: Life Technologies and Expression Analysis (LTEA) Assay for Glutamate-cysteine ligase catalytic (GCLC) using HepaRG (AID 2283498)
Details: mRNA level, 48 h; actives raise or lower the signal
Method in brief: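 Oxidative-stress marker GCLC is measured as mRNA change in human HepaRG liver cells after 48 h chemical treatment in 0.5% DMSO, eight concentrations from 100 uM. Activity is fitted bidirectionally against vehicle.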

Which outcome does the source give for `CCCCC(CC)COC(=O)CCCCCCCC(=O)OCC(CC)CCCC` (stereo not drawn) here?
Its outcome is “inactive”.

For `C=CCc1ccc(OC)c(OC)c1`, which outcome is on record?
Its outcome is “inactive”.

For `CC(=O)O`, which outcome is on record?
The outcome was “inactive”.

`CC(C)(O)c1ccc(CNC(=O)c2cccnc2Oc2ccc(F)cc2)cc1` was tested. Which outcome did it give?
The outcome was “inactive”.

`NC1CCCCC1` was tested. Which outcome did it give?
The outcome was “inactive”.

For `CC(=O)O[C@]1(C(C)=O)CC[C@H]2[C@@H]3C=C(Cl)C4=CC(=O)[C@@H]5C[C@@H]5[C@]4(C)[C@H]3CC[C@@]21C`, which outcome is on record?
Its outcome is “inactive”.

With `O=C(NS(=O)(=O)/C=C/c1cccs1)c1ccc(F)cc1Br` as the molecule, how does the outcome read?
The outcome was “inactive”.

`O=C(O)c1cccnc1` was tested. Which outcome did it give?
Its outcome is “inactive”.

With `O=C(Oc1ccccc1)c1cccc(C(=O)Oc2ccccc2)c1` as the molecule, how does the outcome read?
Its outcome is “inactive”.

For `CCCC(=O)O`, which outcome is on record?
The outcome was “inactive”.

With `COC(=O)CCC(=O)OC` as the molecule, how does the outcome read?
Its outcome is “inactive”.

How did the outcome turn out when `CC(=O)OCC(COC(C)=O)OC(C)=O` was run?
Its outcome is “inactive”.

Which outcome does the source give for `O=C1CCCCC1` here?
Its outcome is “inactive”.

`CC(COCC(C)OC(=O)c1ccccc1)OC(=O)c1ccccc1` (stereo not drawn) was tested. Which outcome did it give?
The outcome was “inactive”.

`CC(C)COC(=O)CCCCC(=O)OCC(C)C` was tested. Which outcome did it give?
The outcome was “inactive”.

With `CC(C)c1cccc(C(C)C)c1` as the molecule, how does the outcome read?
The outcome was “inactive”.

How did the outcome turn out when `C/C=C/c1ccc(OC)cc1` was run?
Its outcome is “inactive”.

For `CN(C)CCCN(C)CCCN(C)C`, which outcome is on record?
Its outcome is “inactive”.

How did the outcome turn out when `CCOCCOCCO` was run?
The outcome was “inactive”.

How did the outcome turn out when `CCCCC(CC)COP(=O)(OCC(CC)CCCC)OCC(CC)CCCC` (stereo not drawn) was run?
Its outcome is “inactive”.

With `CCCCCCCCCCCCCCCCO` as the molecule, how does the outcome read?
Its outcome is “inactive”.

With `CC(N)=O` as the molecule, how does the outcome read?
The outcome was “inactive”.

`CCCCCCC(CCCCCCCCCCC(=O)OCC(COC(C)=O)OC(C)=O)OC(C)=O` (stereo not drawn) was tested. Which outcome did it give?
Its outcome is “inactive”.

How did the outcome turn out when `NC(=Nc1ccccc1)Nc1ccccc1` was run?
Its outcome is “inactive”.

With `Cc1cn([C@H]2C=C[C@@H](CO)O2)c(=O)[nH]c1=O` as the molecule, how does the outcome read?
Its outcome is “inactive”.

How did the outcome turn out when `CCCCCCCC(=O)OC` was run?
The outcome was “inactive”.

Which outcome does the source give for `CCCCC(CC)CO` (stereo not drawn) here?
Its outcome is “inactive”.

Which outcome does the source give for `O=C(N[C@@H](c1ccccc1)[C@@H]1CCCCN1)c1cccc(C(F)(F)F)c1Cl` here?
Its outcome is “inactive”.

`CCN(CC)CCOc1ccc(C(=C(Cl)c2ccccc2)c2ccccc2)cc1` was tested. Which outcome did it give?
Its outcome is “inactive”.

Read-out: growth arrest and DNA damage 45 (GADD45G), GADD45G (gene 10912)
Assay: LTEA_HepaRG_GADD45G: Life Technologies and Expression Analysis (LTEA) Assay for growth arrest and DNA damage 45 (GADD45G) using HepaRG (AID 2283499)
Details: mRNA level, 48 h; actives raise or lower the signal
Method in brief: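 HepaRG, 48 h exposure, top 100 uM, half-log 8-point series, 0.5% DMSO vehicle, duplicates. Readout: GADD45G transcript by qRT-PCR (Fluidigm array), housekeeping-normalised (ACTB/GAPDH/POLR2A). Bidirectional curve fit vs DMSO baseline.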

`CCCCC(CC)COC(=O)CCCCCCCC(=O)OCC(CC)CCCC` (stereo not drawn) was tested. Which outcome did it give?
Its outcome is “inactive”.

For `C=CCc1ccc(OC)c(OC)c1`, which outcome is on record?
Its outcome is “inactive”.

How did the outcome turn out when `CC(=O)O` was run?
Its outcome is “inactive”.

How did the outcome turn out when `CC(C)(O)c1ccc(CNC(=O)c2cccnc2Oc2ccc(F)cc2)cc1` was run?
The outcome was “inactive”.

With `NC1CCCCC1` as the molecule, how does the outcome read?
Its outcome is “inactive”.

With `CC(=O)O[C@]1(C(C)=O)CC[C@H]2[C@@H]3C=C(Cl)C4=CC(=O)[C@@H]5C[C@@H]5[C@]4(C)[C@H]3CC[C@@]21C` as the molecule, how does the AC50 read?
Its AC50 is 50 µM (active).

For `O=C(NS(=O)(=O)/C=C/c1cccs1)c1ccc(F)cc1Br`, which outcome is on record?
The outcome was “inactive”.

Which outcome does the source give for `O=C(O)c1cccnc1` here?
The outcome was “inactive”.

`O=C(Oc1ccccc1)c1cccc(C(=O)Oc2ccccc2)c1` was tested. Which outcome did it give?
Its outcome is “inactive”.

With `CCCC(=O)O` as the molecule, how does the outcome read?
The outcome was “inactive”.

With `COC(=O)CCC(=O)OC` as the molecule, how does the outcome read?
The outcome was “inactive”.

How did the outcome turn out when `CC(=O)OCC(COC(C)=O)OC(C)=O` was run?
Its outcome is “inactive”.

How did the outcome turn out when `O=C1CCCCC1` was run?
Its outcome is “inactive”.

How did the outcome turn out when `CC(COCC(C)OC(=O)c1ccccc1)OC(=O)c1ccccc1` (stereo not drawn) was run?
Its outcome is “inactive”.

With `CC(C)COC(=O)CCCCC(=O)OCC(C)C` as the molecule, how does the outcome read?
Its outcome is “inactive”.

`CC(C)c1cccc(C(C)C)c1` was tested. Which outcome did it give?
Its outcome is “inactive”.

How did the outcome turn out when `C/C=C/c1ccc(OC)cc1` was run?
Its outcome is “inactive”.

Which outcome does the source give for `CN(C)CCCN(C)CCCN(C)C` here?
Its outcome is “inactive”.

Which outcome does the source give for `CCOCCOCCO` here?
Its outcome is “inactive”.

How did the outcome turn out when `CCCCC(CC)COP(=O)(OCC(CC)CCCC)OCC(CC)CCCC` (stereo not drawn) was run?
The outcome was “inactive”.

For `CCCCCCCCCCCCCCCCO`, which outcome is on record?
Its outcome is “inactive”.

How did the outcome turn out when `CC(N)=O` was run?
The outcome was “inactive”.

For `CCCCCCC(CCCCCCCCCCC(=O)OCC(COC(C)=O)OC(C)=O)OC(C)=O` (stereo not drawn), which outcome is on record?
Its outcome is “inactive”.

`NC(=Nc1ccccc1)Nc1ccccc1` was tested. Which outcome did it give?
Its outcome is “inactive”.

How did the outcome turn out when `Cc1cn([C@H]2C=C[C@@H](CO)O2)c(=O)[nH]c1=O` was run?
The outcome was “inactive”.

With `CCCCCCCC(=O)OC` as the molecule, how does the outcome read?
Its outcome is “inactive”.

`CCCCC(CC)CO` (stereo not drawn) was tested. Which outcome did it give?
The outcome was “inactive”.

`O=C(N[C@@H](c1ccccc1)[C@@H]1CCCCN1)c1cccc(C(F)(F)F)c1Cl` was tested. Which AC50 did it give?
The AC50 was 82.8 µM (active).

For `CCN(CC)CCOc1ccc(C(=C(Cl)c2ccccc2)c2ccccc2)cc1`, which outcome is on record?
Its outcome is “inactive”.
